From the supplement of paper PMC10849652
Targets with a hit are over-represented here; the source holds about 7,900 in all. About 0.6% of all pairs of compound and target were hits.

Columns and labels:
Test in all cases: log2 fold change, soluble protein after heating vs DMSO (PISA); higher = thermal stabilisation; K562 cells, 10 uM, 30 min; active = over 0.2 and 3.5 SD of the protein, either way, in both replicates (recomputed)
erlotinib = compound: C#Cc1cccc(Nc2ncnc3cc(OCCOC)c(OCCOC)cc23)c1 [erlotinib]
Method in brief: (§1)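 Aliquots of K562 cells (2×10^6 cells/mL) treated with 10 μM compound for 30 min were heated for 3 min over 48°C-58°C. After pooling and extraction in PBS with 0.5% NP-40 at 4°C, soluble protein from a 21,000xg, 90 min spin was quantified by TMTpro 16plex LC-MS/MS with channel sums equalised. Thermal stability is expressed against control samples, from duplicates, as a log2 fold change.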

[1] = compound: C/C(=N\NC(=O)C1=CC(=CC=C1)S(=O)(=O)N2CCOCC2)/C3=C(C=CC(=C3)Cl)O
Method in brief: as §1

[2] = compound: C1=CC(=C(C=C1Cl)C2=NC3=NC=CN=C3C(=N2)NC4=CC=NC=C4)F
Method in brief: as §1

[3] = compound: C1=CC(=CC=C1C2=NC3=C(N2)C=C(C=C3)C(=O)N)OC4=CC=C(C=C4)Cl
Method in brief: as §1

[4] = compound: C1=CC2=C(C=CC(=C2)/C=C\3/C(=O)NC(=NCC4=CC=CS4)S3)N=C1
Method in brief: as §1

[5] = compound: C1=CC2=NC=CN=C2C=C1/C=C/3\C(=O)NC(=O)S3
Method in brief: as §1

[6] = compound: C1=CC=C(C=C1)C2=NC(=C(N2)C3=CC=NC=C3)C4=CC(=C(C=C4)Cl)O
Method in brief: as §1

[7] = compound: C1=CC=C2C(=C1)C3=NNC4=CC=CC(=C43)C2=O
Method in brief: as §1

[8] = compound: C1CCN(C1)C(=O)NC2=CC=CC(=C2)NC3=NC=C(C(=N3)NCCC4=CN=CN4)Br
Method in brief: as §1

[9] = compound: C1CN(CCC1(CC2=CC=C(C=C2)Cl)N)C3=NC=NC4=C3C=CN4
Method in brief: as §1

IRAK-1-4 Inhibitor I = compound: C1COCCN1CCN2C3=CC=CC=C3N=C2NC(=O)C4=CC(=CC=C4)[N+](=O)[O-] [IRAK-1-4 Inhibitor I]
Method in brief: as §1

ibrutinib = compound: C=CC(=O)N1CCC[C@@H](n2nc(-c3ccc(Oc4ccccc4)cc3)c3c(N)ncnc32)C1 [ibrutinib]
Method in brief: as §1

[10] = compound: CC(=O)c1cnc2ccc(-c3cc(Cl)c(O)c(Cl)c3)nc2c1N[C@H]1CC[C@H](CN(C)C)CC1
Method in brief: as §1

ralimetinib = compound: CC(C)(C)Cn1c(N)nc2ccc(-c3[nH]c(C(C)(C)C)nc3-c3ccc(F)cc3)nc21 [ralimetinib]
Method in brief: as §1

[11] = compound: CC(C)(O)CC(=O)NCCn1ccc2ncnc(Nc3ccc(Oc4cccc(C(F)(F)F)c4)c(Cl)c3)c21
Method in brief: as §1

[12] = compound: CC(C)C1=C2N=C(C=C(N2N=C1)NCC3=CC=CC=C3)NCCCCCCN
Method in brief: as §1

[13] = compound: CC(C)C[C@@H](C=O)NC(=O)[C@H](CC(C)C)NC(=O)[C@H](CC(C)C)NC(=O)OCc1ccccc1
Method in brief: as §1

pinometostat = compound: CC(C)N(C[C@H]1O[C@@H](n2cnc3c(N)ncnc32)[C@H](O)[C@@H]1O)[C@H]1C[C@@H](CCc2nc3cc(C(C)(C)C)ccc3[nH]2)C1 [pinometostat]
Method in brief: as §1

[14] = compound: CC1=C(C(CC(=O)N1)C2=CC=C(C=C2)C(F)(F)F)C(=O)NC3=C(C=C4C(=C3)C=NN4)F
Method in brief: as §1

[15] = compound: CC1=C(C2=C(C=C1)C(=O)C3=CC=CC=C3N2CCCN)C
Method in brief: as §1

Measured: log2 fold change

CETN3 (UniProt O15182)
UniProt O15182, sequence (O15182 whole entry, looked up): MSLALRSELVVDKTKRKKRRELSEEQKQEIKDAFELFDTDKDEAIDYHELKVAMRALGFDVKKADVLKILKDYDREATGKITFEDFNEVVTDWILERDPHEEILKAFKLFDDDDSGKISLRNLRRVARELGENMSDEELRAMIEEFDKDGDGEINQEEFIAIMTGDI
inactive: erlotinib -0.098 | [1] 0.009 | [2] -0.065 | [3] -0.022 | [4] 0.027 | [5] 0.077 | [6] -0.12 | [7] -0.055 | [8] 0.041 | [9] -0.125 | IRAK-1-4 Inhibitor I 0.031 | ibrutinib -0.022 | [10] -0.006 | ralimetinib -0.075 | [11] 0.035 | [12] -0.038 | [13] 0.039 | pinometostat 0.016 | [14] -0.002 | [15] -0.18

CLINT1 isoform 3 (UniProt Q14677)
UniProt Q14677, sequence (Q14677 whole entry, looked up): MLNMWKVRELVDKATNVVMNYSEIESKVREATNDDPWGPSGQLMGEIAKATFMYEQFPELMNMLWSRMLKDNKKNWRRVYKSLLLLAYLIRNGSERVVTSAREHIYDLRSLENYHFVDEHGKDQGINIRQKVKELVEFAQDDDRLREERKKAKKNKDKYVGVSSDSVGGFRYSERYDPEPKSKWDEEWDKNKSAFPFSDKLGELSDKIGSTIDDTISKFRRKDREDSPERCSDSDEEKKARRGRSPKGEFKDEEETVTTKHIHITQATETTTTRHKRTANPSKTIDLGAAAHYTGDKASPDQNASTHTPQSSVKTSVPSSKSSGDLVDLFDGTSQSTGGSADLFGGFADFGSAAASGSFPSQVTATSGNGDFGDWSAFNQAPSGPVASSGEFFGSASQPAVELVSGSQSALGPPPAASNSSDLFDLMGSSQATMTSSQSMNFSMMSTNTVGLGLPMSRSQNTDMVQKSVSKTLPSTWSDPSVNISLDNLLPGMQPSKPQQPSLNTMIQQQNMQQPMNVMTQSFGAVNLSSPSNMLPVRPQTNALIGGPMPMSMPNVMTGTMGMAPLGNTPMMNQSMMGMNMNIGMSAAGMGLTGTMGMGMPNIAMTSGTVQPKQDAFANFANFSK
inactive: erlotinib 0.016 | [1] -0.134 | [2] -0.097 | [3] -0.036 | [4] 0.026 | [5] 0.05 | [6] -0.03 | [7] -0.042 | [8] -0.044 | [9] 0.042 | [10] 0.135 | ralimetinib 0.139 | [11] 0.102 | [12] 0.103 | [13] 0.04 | pinometostat 0.047 | [14] -0.002 | [15] 0.022

CCND3 (UniProt P30281)
UniProt P30281, sequence (P30281 whole entry, looked up): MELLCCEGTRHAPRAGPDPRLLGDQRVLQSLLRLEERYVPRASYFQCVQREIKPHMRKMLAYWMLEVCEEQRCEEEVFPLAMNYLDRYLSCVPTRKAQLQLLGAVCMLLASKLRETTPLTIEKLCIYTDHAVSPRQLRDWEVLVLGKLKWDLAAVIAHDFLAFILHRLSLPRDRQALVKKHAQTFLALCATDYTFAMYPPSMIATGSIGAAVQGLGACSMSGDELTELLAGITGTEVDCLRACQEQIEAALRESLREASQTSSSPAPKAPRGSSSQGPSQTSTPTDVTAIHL
inactive: erlotinib -0.028 | [1] -0.025 | [2] -0.081 | [3] 0.036 | [4] 0.143 | [5] 0.289 | [6] 0.047 | [7] -0.001 | [8] 0.09 | [9] -0.043 | ibrutinib -0.063 | [10] 0.078 | ralimetinib -0.076 | [11] 0 | [12] -0.303 | [13] 0.341 | [15] -0.088

COX17 (UniProt Q14061)
UniProt Q14061, sequence (Q14061 whole entry, looked up): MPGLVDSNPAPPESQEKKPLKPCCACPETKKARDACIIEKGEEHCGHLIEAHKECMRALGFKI
inactive: erlotinib -0.032 | [1] -0.064 | [2] 0.375 | [3] -0.009 | [4] 0.035 | [6] 0.207 | [7] 0.404 | [8] -0.117 | [9] 0 | IRAK-1-4 Inhibitor I -0.14 | [10] -0.052 | ralimetinib 0.41 | [11] -0.158 | [12] 0.019 | [13] -0.196 | pinometostat -0.014 | [14] 0.241 | [15] 0.086

CDCA2 (UniProt Q69YH5)
UniProt Q69YH5, sequence (Q69YH5 whole entry, looked up): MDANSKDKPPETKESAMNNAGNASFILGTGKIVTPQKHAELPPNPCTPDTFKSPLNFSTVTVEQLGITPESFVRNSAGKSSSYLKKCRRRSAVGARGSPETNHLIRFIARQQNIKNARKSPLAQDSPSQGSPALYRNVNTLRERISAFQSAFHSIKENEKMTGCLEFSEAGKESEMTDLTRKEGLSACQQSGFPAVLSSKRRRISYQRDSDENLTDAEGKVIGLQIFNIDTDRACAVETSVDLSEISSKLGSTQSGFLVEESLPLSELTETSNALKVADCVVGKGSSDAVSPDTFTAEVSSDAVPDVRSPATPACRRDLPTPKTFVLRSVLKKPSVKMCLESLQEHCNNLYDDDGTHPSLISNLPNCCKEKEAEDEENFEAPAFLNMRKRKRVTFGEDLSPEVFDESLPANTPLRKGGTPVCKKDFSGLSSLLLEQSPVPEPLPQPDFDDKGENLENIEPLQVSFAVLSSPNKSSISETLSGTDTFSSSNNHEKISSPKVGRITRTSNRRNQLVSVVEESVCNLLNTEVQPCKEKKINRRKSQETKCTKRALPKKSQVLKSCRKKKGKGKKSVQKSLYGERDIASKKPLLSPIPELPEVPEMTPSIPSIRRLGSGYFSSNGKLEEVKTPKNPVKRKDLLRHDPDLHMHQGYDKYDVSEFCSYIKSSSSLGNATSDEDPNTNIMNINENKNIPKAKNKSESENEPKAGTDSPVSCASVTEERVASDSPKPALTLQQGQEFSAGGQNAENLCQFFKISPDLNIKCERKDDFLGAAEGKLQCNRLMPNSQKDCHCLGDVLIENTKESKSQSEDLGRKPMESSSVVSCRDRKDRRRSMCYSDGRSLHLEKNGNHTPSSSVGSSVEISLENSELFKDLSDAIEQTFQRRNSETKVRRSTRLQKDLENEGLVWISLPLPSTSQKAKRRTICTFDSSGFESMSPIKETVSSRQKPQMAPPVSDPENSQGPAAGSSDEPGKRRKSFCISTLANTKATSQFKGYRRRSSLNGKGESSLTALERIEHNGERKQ
active: erlotinib 0.519
inactive: [1] -0.46 | [2] 0.043 | [3] -0.333 | [4] 0.048 | [6] -0.002 | [7] -0.033 | [8] -0.082 | [9] 0.256 | IRAK-1-4 Inhibitor I 0.023 | [10] 0.011 | ralimetinib 0.081 | [11] -0.138 | [12] -0.009 | [13] 0.188 | pinometostat -0.008 | [14] -0.018 | [15] -0.003

CDK5 (UniProt Q00535)
UniProt Q00535, sequence (Q00535 whole entry, looked up): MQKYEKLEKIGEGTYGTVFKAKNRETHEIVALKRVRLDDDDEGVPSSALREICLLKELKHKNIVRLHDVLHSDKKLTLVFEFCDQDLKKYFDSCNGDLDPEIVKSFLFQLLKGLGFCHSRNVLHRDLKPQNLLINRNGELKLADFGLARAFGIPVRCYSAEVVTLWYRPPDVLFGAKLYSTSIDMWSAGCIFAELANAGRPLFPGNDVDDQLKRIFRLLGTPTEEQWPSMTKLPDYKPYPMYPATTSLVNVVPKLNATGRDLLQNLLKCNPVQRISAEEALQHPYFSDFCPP
inactive: erlotinib -0.02 | [1] -0.009 | [2] 0.041 | [3] -0.008 | [4] -0.014 | [5] 0.052 | [6] -0.02 | [8] 0.017 | [9] 0.038 | IRAK-1-4 Inhibitor I 0.008 | ibrutinib -0.009 | [10] 0.038 | ralimetinib 0.032 | [11] -0.07 | [12] -0.021 | [13] 0.043 | pinometostat 0.024 | [14] 0.038 | [15] 0.028

CENPE (UniProt Q02224)
inactive: erlotinib 0.268 | [1] 0.525 | [3] -0.096 | [5] 0.098 | [6] 0.072 | [7] 0.444 | [8] 0.011 | [9] 0.032 | IRAK-1-4 Inhibitor I 0.046 | ibrutinib -0.184 | [10] 0.431 | ralimetinib 0.119 | [12] 0.211 | [13] 0.11 | pinometostat -0.002 | [15] 0.101
active: [4] -0.875

CDK19 (UniProt Q9BWU1)
UniProt Q9BWU1, sequence (Q9BWU1 whole entry, looked up): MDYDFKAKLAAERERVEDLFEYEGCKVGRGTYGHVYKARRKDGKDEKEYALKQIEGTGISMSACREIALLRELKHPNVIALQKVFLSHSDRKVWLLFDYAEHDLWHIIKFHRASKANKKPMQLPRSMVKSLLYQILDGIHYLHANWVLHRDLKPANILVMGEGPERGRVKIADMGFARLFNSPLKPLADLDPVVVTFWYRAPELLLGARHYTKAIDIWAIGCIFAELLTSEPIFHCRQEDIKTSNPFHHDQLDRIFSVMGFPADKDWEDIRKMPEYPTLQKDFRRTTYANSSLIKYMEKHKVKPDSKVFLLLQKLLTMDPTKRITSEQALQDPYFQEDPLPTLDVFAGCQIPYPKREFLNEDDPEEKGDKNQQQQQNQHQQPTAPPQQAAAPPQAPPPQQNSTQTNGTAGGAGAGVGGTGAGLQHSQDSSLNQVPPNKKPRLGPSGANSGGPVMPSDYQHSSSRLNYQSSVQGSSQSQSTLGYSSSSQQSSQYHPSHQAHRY
inactive: erlotinib -0.2 | [1] -0.116 | [2] 0.053 | [3] 0.268 | [4] 0.111 | [6] -0.167 | [7] 0.099 | [8] 0.003 | [9] 0.021 | ralimetinib -0.133 | [11] -0.02 | [12] 0.222 | [13] 0.074 | [14] -0.156 | [15] 0.119
active: [10] 0.541

C19orf54 (UniProt Q5BKX5)
UniProt Q5BKX5, sequence (Q5BKX5 whole entry, looked up): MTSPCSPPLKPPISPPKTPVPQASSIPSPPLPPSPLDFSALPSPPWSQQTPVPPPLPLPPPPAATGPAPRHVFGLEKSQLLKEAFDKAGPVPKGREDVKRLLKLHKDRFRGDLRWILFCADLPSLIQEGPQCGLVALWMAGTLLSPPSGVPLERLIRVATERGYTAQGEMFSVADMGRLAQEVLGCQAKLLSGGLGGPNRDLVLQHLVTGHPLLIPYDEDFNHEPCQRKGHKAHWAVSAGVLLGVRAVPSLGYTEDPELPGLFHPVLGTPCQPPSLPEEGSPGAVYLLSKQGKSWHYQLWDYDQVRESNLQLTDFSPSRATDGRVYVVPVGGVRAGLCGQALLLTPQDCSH
inactive: erlotinib -0.094 | [1] -0.054 | [2] 0.024 | [3] 0.008 | [4] -0.005 | [6] -0.024 | [7] 0.026 | [8] -0.027 | IRAK-1-4 Inhibitor I 0.008 | [10] 0.045 | ralimetinib 0.019 | [11] -0.003 | [12] -0.022 | [13] 0.08 | pinometostat -0.016 | [15] -0.054
active: [9] -0.543
